Growth data for 13 compounds are collected here from PubChem BioAssay (NCI).

About 83,000 compounds went through this panel and 20% of them were active in at least one assay; those are over-represented in the sample as a whole.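 48-hour exposure, single concentration, 96-well plates; percent growth endpoint where 0 means no net growth. Active: below 10.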 Unmarked numbers belong to inactive results. Activity calls are given as the source filed them.

Holding throughout (assay): NCI-60 one-dose screen, 48 h (100 = growth as untreated, 0 = no growth, -100 = all killed)
For test [1], the system named is DU-145 prostate. Particulars: 10 µM unless noted.
Test [2] deals with K-562 leukemia. As to conditions: 10 µM unless noted.
Test [3] deals with MALME-3M melanoma. As to conditions: 10 µM unless noted.
The test system of test [4] is MDA-MB-231 breast. As to conditions: 10 µM unless noted.
The subject of test [5] is RXF 393 renal. As to conditions: 10 µM unless noted.
The subject of test [6] is SF-268 CNS. Particulars: 10 µM unless noted.
The test system of test [7] is SF-295 CNS. Particulars: 10 µM unless noted.
The test system of test [8] is SF-539 CNS. As to conditions: 10 µM unless noted.
Test [9] concerns UACC-257 melanoma. As to conditions: 10 µM.
The test system of test [10] is M14 melanoma. Particulars: 10 µM unless noted.

`CC1CCN(S(=O)(=O)c2ncsc2-c2ccccc2)CC1`: the growth in [1] was 92%; in [2], 72.7%; in test [3], 78.7%; in [4], 92%; in test [5], 9.28% (active); in test [6], 82.9%. In addition, the growth in test [7] was 30.7%; in test [8], 44.3%; in test [9], 106%; in test [10], 83.5%.
For `O=C(NNc1nc2cc(F)cc(F)c2n2cccc12)c1ncccn1`, the growth in test [1] was 20.6%; in test [2] it was 17.8%; in [3], 25.9%; in test [4], 34.9%; in [5], 33%; in test [6], 13.6%. Moreover, the growth in test [7] was 12.6%; in test [8], -0.152% (active); in test [9] it was 12.9%; in test [10] it was -18.1% (active).
For the compound `COc1cc(O)c2c(c1)/C=C/C[C@H](O)[C@H](O)C(=O)/C=C\C[C@H](C)OC2=O`, the growth in test [1] is -2.78% (active); in test [2], 9.06% (active); in [3], -20.3% (active); in test [4], -7.72% (active); in [5], -56.9% (active); in test [6], 34.9%. For the same compound, the growth is 60.2% in test [7], -24.8% (active) in test [8], -19.7% (active) in test [9] and -22.7% (active) in test [10].
In the case of `CC(=O)C1=NN(c2ccc(Cl)cc2)C(=O)CN1C`, the growth in test [1] was 107%; in [2], 114%; in test [3] it was 107%; in test [4] it was 105%; in [5], 121%; in test [6] it was 108%. In addition, the growth was 95.5% in test [7], 97.8% in test [8], 101% in test [9] and 101% in test [10].
For the compound `CC(C)=CCC[C@](C)(O)[C@H]1CC[C@]2(C)[C@@H]1CC[C@@H]1[C@@]3(C)CCC(NC(=O)c4ccccc4C(=O)O)C(C)(C)[C@@H]3CC[C@]12C` (stereo not given in full), the growth in test [1] is 96.4%; in [2], 90.8%; in test [3], 31.8%; in [4] it was 82.6%; in test [5], 101%; in test [6], 95.3%. The growth in [7] is 100%; in test [8], 89.3%; in test [9], 30.5%; in test [10], 57.8%.
Consider `CNC(=O)c1cc(Oc2ccc3nc(NC(=O)c4ccc(CN5CCCN(C)CC5)c(C(F)(F)F)c4)sc3c2)ccn1`, for which the growth in [1] was 40.2%; in [2] it was -39.9% (active); in test [3], -69.7% (active); in test [4], -21.9% (active); in test [5], -46.4% (active); in test [6], 58%. Moreover, the growth was -34.8% (active) in [7], -82.5% (active) in test [8], -88.4% (active) in [9] and -88% (active) in test [10].
Regarding `O=C(CSc1ccc(-c2nc3ccccc3[nH]2)cn1)N1CCN(c2ccccc2F)CC1`, the growth in test [1] was 90.7%; in [2] it was 41.9%; in test [3], 90.8%; in test [4] it was 100%; in test [5], 90.7%; in [6] it was 87.7%. Also, the growth in test [7] was 61.4%; in test [8] it was 92.1%; in [9] it was 56.2%; in test [10] it was 59.8%.
For the compound `COc1ccc(/C=C/C(=O)c2nnn(-c3ccc(Br)cc3)c2C)cc1OC`, the growth in test [1] was 73.5%; in [2], 19.2%; in [3], 83%; in [4], 83.3%; in [5], 80.3%; in test [6], 89.4%. Moreover, the growth is 80.2% in test [7], 83.7% in [8], 85.3% in [9] and 60.4% in test [10].
On to `Cc1cc(F)cc(NS(=O)(=O)c2ccc(-c3cnc(C4CC4)o3)cc2)c1`, for which the growth was 23.7% in test [1]; 8.06% (active) in test [2]; 59.2% in test [3]; 30.5% in test [4]; -3.39% (active) in test [5]; 63.6% in test [6]. Also, the growth in [7] is -5.64% (active); in [8], -1.6% (active); in [9], 59.1%; in test [10], 19.5%.
Turning to `O=C(Nc1cc(Cl)cc(Cl)c1)Nc1nc2ccc([N+](=O)[O-])cc2s1`, the growth was 16.9% in test [1]; 3.25% (active) in [2]; -8.59% (active) in [3]; -0.651% (active) in test [4]; -25% (active) in [5]; 15.4% in test [6]. The growth in test [7] is -57.2% (active); in [8], 3.86% (active); in [9], -14.5% (active); in test [10], -9.81% (active).
As for `COc1ccc(CCN2C(=O)/C(=C/c3nc(CO)cs3)SC2=S)cc1`, the growth in [1] is 46.1%; in test [2] it was 60.4%; in test [3], 73.2%; in test [4], 53.2%; in test [5] it was 51.1%; in test [6], 94.8%. The growth is 101% in [7], 11.2% in test [8], 91.2% in test [9] and 85.3% in [10].
For `CS(=O)c1nccc(-c2c(-c3ccc(F)c(OCCc4ccc(F)cc4)c3)nc3sccn23)n1` (stereo not given), the growth in test [1] was 1.03% (active); in test [2], 7.91% (active); in test [3] it was 55.6%; in [4], 45%; in test [5], 60.9%; in [6], 93.3%. Also, the growth in [7] was 98.3%; in test [8], 91.2%; in test [9], -0.163% (active); in test [10], 67.6%.
`O=C(CSc1nnc(-c2cccs2)n1-c1ccccc1)Nc1ccc(F)cc1`: the growth in [1] was 107%; in [2], 65.4%; in [3], 97.4%; in test [4], 83.1%; in test [5], 97.9%; in test [6], 101%. Further, the growth in test [7] is 91%; in test [8], 89.9%; in [9] it was 103%; in [10] it was 99.2%.
